Source: PubChem BioAssay (Emory University Molecular Libraries Screening Center)
Only some compounds are listed: those with a hit (about 3.7% of all), similar ones and a draw of the others.
ERa SRC1 pot: enhances coactivator binding to human estrogen receptor alpha; TR-FRET ERalpha-LBD/SRC-Cy5 coactivator binding, 2 h; 100 = basal binding, no effect; coactivator binding (% of control), % at 25.6 µM; 86,000 compounds, 1.3% hits; P03372; in the data active means activity above about 200%;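 further: binding measured in presence of low estradiol as agonist stimulus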
ERa coact inh: ER-alpha (human) coactivator binding inhibition. P03372. TR-FRET ER-alpha LBD / SRC-1 peptide, estradiol-bound. 86,000 compounds, 1.7% hits. inhibition, % at 25.6 µM; in the data active means inhibition above about 50%
ERb coact inh: blocks coactivator binding to human estrogen receptor beta; TR-FRET ER-beta LBD / SRC1-Cy5 peptide binding; receptor agonist-loaded with 1 µM estradiol; 86,000 compounds, 1.3% hits; inhibition, % at 25.6 µM; Q92731;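 active means compounds whose percent inhibition of the receptor-coactivator binding signal exceeds about 50% in the single-dose screen, limit read from the data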
Target sequence (Q92731 whole entry, looked up, the tested form may be a part): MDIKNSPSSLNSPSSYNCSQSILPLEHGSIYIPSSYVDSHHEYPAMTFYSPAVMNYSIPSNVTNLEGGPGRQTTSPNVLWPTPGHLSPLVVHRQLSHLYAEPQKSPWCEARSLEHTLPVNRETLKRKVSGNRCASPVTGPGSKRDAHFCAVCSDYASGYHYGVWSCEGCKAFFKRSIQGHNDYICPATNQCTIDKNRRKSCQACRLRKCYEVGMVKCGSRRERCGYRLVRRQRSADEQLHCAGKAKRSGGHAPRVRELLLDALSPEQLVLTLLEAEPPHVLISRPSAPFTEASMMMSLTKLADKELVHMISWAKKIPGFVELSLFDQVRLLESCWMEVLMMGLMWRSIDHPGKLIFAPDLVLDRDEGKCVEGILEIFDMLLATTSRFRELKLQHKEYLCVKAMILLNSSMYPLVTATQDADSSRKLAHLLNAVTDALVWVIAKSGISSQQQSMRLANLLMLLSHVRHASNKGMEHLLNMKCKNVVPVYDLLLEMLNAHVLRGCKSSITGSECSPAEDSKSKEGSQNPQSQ
Smad3 inh: inhibitors of human Smad3 transcription factor binding; P84022; TR-FRET Smad3/Dy647-FoxH1 peptide binding, europium anti-His; inhibition, % at 25 µM; AID 630; 88,000 compounds, 0.29% hits;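 active means compounds that reduce the energy-transfer binding signal between the protein and its labelled peptide by more than half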
Numbers stand for hits; i = inactive; nt = no result shown; [ ] = dose if it differs, or a comment.

SMILES	ERa SRC1 pot	ERa coact inh	ERb coact inh	Smad3 inh
O=C(O)c1cc2sccc2s1	i	i	59	i
O=C(CSc1nc(-c2ccc(F)cc2)cs1)NC(=O)NCc1ccco1	i	53	i	i
CCOC(=O)c1sc(C)c2c(=O)n(CC(=O)c3ccc(Br)cc3)nnc12	i	i	59[fluorescence artefact?]	i
COc1ccc2c(Cl)cc(NC(=S)Nc3ccccc3)nc2c1	nt	nt	nt	i
COC(=O)c1ccc(CSc2ncnc3c2oc2ccccc23)o1	234[fluorescence artefact?]	i	56[fluorescence artefact?]	62[fluorescence artefact?]
COC(=O)c1ccc(CSc2ncn[nH]2)o1	i	i	86[fluorescence artefact?]	i
CCOC(=O)c1c(NC(=O)CSc2n[nH]c(-c3ccco3)n2)sc(C)c1C	i	i	i	i
Cc1cccc(Cn2c(=O)n(-c3ccc(CC(=O)NCc4ccco4)cc3)c(=O)c3sccc32)c1	i	i	i	i
Cc1cc(N2CCOCC2)nc2ccc(Cc3ccc4nc(N5CCOCC5)cc(C)c4c3)cc12	nt	nt	nt	i
CC(=O)C1=C(O)C=C(c2ccco2)CC1c1ccco1 (stereo unspecified)	i	i	50[fluorescence artefact?]	i
CCOc1ccc(-c2nnn(CC(=O)NCc3ccc(F)cc3)n2)cc1OCC	i	i	i	i
CC(C)OC(=O)CSc1nc2cc3c(cc2cc1C#N)OCO3	i	i	i	i
O=[N+]([O-])CC(=Nc1ccc(Cl)cc1)N/N=C\c1oc(O)c2ccccc12	i	i	i	i
CSc1nc(N2CCOCC2)c2c3c(sc2n1)CCC3	i	i	61.8[fluorescence artefact?]	i
CCn1c(CCNC(=O)c2ccc(F)cc2)nc2ccccc21	i	i	i	i
Cc1ccc(-c2cc(C(=O)NCc3ccco3)c3ccccc3n2)o1	i	82.2	72.6	i
CCOC(=O)Cc1csc(NC(=O)Cc2cccs2)n1	i	90[fluorescence artefact?]	75	i
O=C1N=C(N2CCOCC2)S/C1=C1\C(=O)N(Cc2ccccc2)c2ccc(Br)cc21	i	92.9[fluorescence artefact?]	i	i
O=C(O)c1cc(-c2ccc(-c3ccc(-c4cc(C(=O)O)c5cc(Cl)ccc5n4)cc3)cc2)nc2ccc(Cl)cc12	nt	nt	nt	i
Cc1ccc(C)c(S(=O)(=O)N2CCN(CC(=O)N3CCc4ccccc4C3)CC2)c1	i	i	i	i
CCOc1ccccc1Nc1nc2ccccc2n2cnnc12	368.0[fluorescence artefact?]	i	i	i
CC(C)Cn1cnc2c(SCc3ccc(Cl)cc3Cl)nc(N)nc21	nt	nt	nt	i
CC(C)=C[C@H]1[C@H](COC(=O)c2cc3c(cc2Cl)OCO3)C1(C)C	nt	nt	nt	i
CCN(CC)C(=O)CSc1nc(N)c(C#N)c(-c2cccs2)c1C#N	221[fluorescence artefact?]	i	i	i
O=C1CC(c2ccco2)Cc2nc(Nc3nc(-c4ccccc4)c4ccccc4n3)ncc21 (stereo unspecified)	i	i	51.2[fluorescence artefact?]	i
SMILES	ERa SRC1 pot	ERa coact inh	ERb coact inh	Smad3 inh
O=C(CSc1ccccn1)c1ccc2c(c1)OCO2	i	i	i	i
O=C(C[n+]1ccc2ccccc2c1)c1ccc2ccc3ccccc3c2c1	nt	nt	nt	81
Cc1csc2ncc(C(=O)Nc3ccccc3Cl)c(=O)n12	238.6[fluorescence artefact?]	58.4[fluorescence artefact?]	64.9[fluorescence artefact?]	i
Cc1cccc(NC(=O)c2cnc3scc(C)n3c2=O)c1	335.6[fluorescence artefact?]	i	i	i
COc1ccc(-c2nnc(SCC(=O)Nc3sc4c(c3C#N)CCCC4)n2-c2ccccc2)cc1	230[fluorescence artefact?]	i	i	i
CSc1nc2c(c(=O)[nH]1)C(c1cccs1)C1=C(CCCC1=O)N2 (stereo unspecified)	i	i	56.2	i
CCOC(=O)C(C)n1cnc2sc3c(c2c1=O)CCC3 (stereo unspecified)	i	i	i	i
Cc1cc(NC(=O)CSc2nnc(-c3ccco3)o2)no1	255[fluorescence artefact?]	i	i	i
CCN(CC)C(=O)CSc1ncnc2c(-c3cccs3)nsc12	i	51[fluorescence artefact?]	51[fluorescence artefact?]	i
COC(=O)c1ccc(COc2ccc3c(C)c(C)c(=O)oc3c2C)o1	444.5[fluorescence artefact?]	i	i	i
O=C(Cn1c(=O)n(Cc2ccco2)c(=O)c2c3c(sc21)CCCCC3)c1ccccc1	i	66.1	i	i
Cc1ccc(CNC(=O)C(C)OC(=O)c2cccs2)cc1 (stereo unspecified)	i	i	i	i
COCCNC(=O)NC(=O)COC(=O)c1cc([N+](=O)[O-])ccc1Sc1nc(C)cs1	i	i	i	i
CCOC(=O)c1c(C)nc(-c2ccccc2)nc1N	i	i	i	i
O=S(=O)(Nc1ccc(-c2nc3cccnc3s2)cc1)c1cccs1	i	i	i	i
COc1cccc(OCc2nnc(SCC(=O)NCc3ccco3)n2CCc2ccccc2)c1	i	57	i	i
N#Cc1c(NC(=O)CSc2ncccn2)oc(-c2ccccc2)c1-c1ccccc1	i	60	i	i
Cc1cc(C(=O)CSc2nnc(-c3cccnc3)n2-c2ccccc2F)c(C)n1CC1CCCO1 (stereo unspecified)	i	i	i	i
NC(N)=NC(N)=Nc1ccc(S(N)(=O)=O)cc1	nt	nt	nt	i
O=C(c1ccccc1F)N1CCN(S(=O)(=O)c2ccc(S(=O)(=O)N3CCCCC3)cc2)CC1	i	66.3[fluorescence artefact?]	i	i
CC(C)(SCc1ccccc1)[C@H](N)C(=O)O	nt	nt	nt	i
COc1ccc(CCNC(=O)CSc2nc(N)c(C#N)c(-c3cccs3)c2C#N)cc1OC	i	i	i	i
Cc1ccc(NC(=O)/C(=C/c2cccc([N+](=O)[O-])c2)NC(=O)C2CCCCC2)c(C)c1	i	54.9	i	i
COc1ccc(C(=O)Nc2cc(C)c3c(=O)oc4ccccc4c3n2)cc1	i	53[fluorescence artefact?]	i	i
COc1ccc(Cl)cc1NC(=O)c1ocnc1C	i	52	62	i
SMILES	ERa SRC1 pot	ERa coact inh	ERb coact inh	Smad3 inh
CC1(C)Cc2c(c(-c3ccco3)[nH]c(=O)c2C#N)CS1	i	i	62.0[fluorescence artefact?]	i
CCCS(=O)(=O)N1CCC(C(=O)N2CCN(C(=O)OCC)CC2)CC1	i	i	i	i
CC(C)C(=O)c1cn(CC(=O)N2CCCc3ccccc32)c2ccccc12	i	i	i	i
CN(C)CCNCCN	nt	nt	nt	i
CCOCCc1nnc(NC(=O)C(CC)c2ccccc2)s1 (stereo unspecified)	i	i	i	i
O=C(O)Cc1ccc(O)c(F)c1	i	i	i	i
O=C(NOC(=O)c1ccccc1Cl)c1cccs1	i	i	i	i
c1ccc(B2OC[C@@H]3OB(c4ccccc4)O[C@H]([C@@H]4COB(c5ccccc5)O4)[C@H]3O2)cc1	nt	nt	nt	i
CCCC(=O)NC(C)c1nc2ccccc2n1CC (stereo unspecified)	i	82[fluorescence artefact?]	i	i
Cc1csc2ncc(C(=O)N3c4ccccc4CC3C)c(=O)n12 (stereo unspecified)	i	i	87.3	i
Cc1noc(C)c1COc1ccc(C(=O)OCC(=O)N2c3ccccc3NC(=O)C2(C)C)cc1	i	73	68	i
COc1cc(CCC(=O)OCC(=O)Nc2ncc(Cl)cc2Cl)cc(OC)c1OC	i	55.6[fluorescence artefact?]	58.7	i
O=[N+]([O-])c1ccc(/C=N/Nc2nc(N3CCCCCC3)nc(N3CCCCCC3)n2)o1	i	i	95.5[fluorescence artefact?]	i
N#Cc1cc2c(nc1SCc1cccnc1)CCCCC2	i	i	i	i
COc1ccccc1N/C(N)=N/c1nc(CSc2ccc(C)cc2)cc(=O)[nH]1	258[fluorescence artefact?]	i	i	i
Cc1c(C(=O)OCC(=O)c2ccc3c(c2)OCCO3)oc2ccccc12	i	i	i	i
COc1ccc(CC(=O)OCC(=O)Nc2ncc(Cl)cc2Cl)cc1OC	i	i	i	i
COCCn1c(SCC(=O)Nc2sccc2C(N)=O)nc2cc(Cl)ccc2c1=O	i	i	i	i
CCCCOc1ccc(C(=O)NCc2ccccn2)cc1	622.7[fluorescence artefact?]	i	i	i
Cc1csc2ncc(C(=O)Nc3ccccc3F)c(=O)n12	i	i	i	i
O=C(NCc1ccccn1)c1ccc(/C=N/O)nc1	i	i	65.8[fluorescence artefact?]	i
O=c1oc2ccccc2cc1-c1nnc(-c2cccc(Br)c2)o1	i	75.9[fluorescence artefact?]	i	i
CCCCCOc1ccccc1C(=O)NCC(=O)O	i	i	79.2[fluorescence artefact?]	i
